Source: PubChem
BLM inh: Bloom syndrome helicase (human) inhibition | P54132 | recombinant BLM DNA unwinding, fluorescence dequenching | Potency, µM (series often up to 56.1 µM), most hits filed as inhibitors | 0.2% of 350,000 active | AID 2528; further: nearly all actives have a fitted effect of over 35% in size
TDP1 inh: inhibitors of human tyrosyl-DNA phosphodiesterase TDP1; Q9NUW8; recombinant TDP1, AlphaScreen DNA substrate cleavage; Potency, µM (highest dose often 130 µM), hits mostly inhibitors; 0.28% of 350,000 active; AID 485290; further: nearly all actives have a fitted effect of over 40% in size
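Tdp1 1 nM final; 15 min RT w/ cpd; substrate 15 nM, 5 min; beads 10 ug/ml, 10 min; AlphaScreen read. Neg ctrl: no enzyme.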
APE1 inh: blocks human APE1 abasic DNA cleavage; Potency, µM (titrated, usually from 65.8 µM), usual class: inhibitors; recombinant APE1, TAMRA/BHQ-2 abasic DNA cleavage fluorescence; AID 2517; P27695; 0.35% of 350,000 active; further: nearly all actives have a fitted effect of over 55% in size
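Step 1: APE1 (0.75 nM) with compound, 15 min RT. Step 2: add 50 nM fluorophore/quencher THF duplex. Step 3: three fluorescence reads 60 s apart (525/598 nm); read 3 minus read 1 = reaction progress.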
RECQ1 inh-1: blocks DNA unwinding by human RECQ1 | P46063 | RECQ1 DNA unwinding, red fluorescence kinetic read | Potency, µM (highest dose often 57.3 µM), hits mostly inhibitors | 0.54% of 240,000 active; further: nearly all actives have a fitted effect of over 30% in size
Target sequence (P46063 whole entry, looked up): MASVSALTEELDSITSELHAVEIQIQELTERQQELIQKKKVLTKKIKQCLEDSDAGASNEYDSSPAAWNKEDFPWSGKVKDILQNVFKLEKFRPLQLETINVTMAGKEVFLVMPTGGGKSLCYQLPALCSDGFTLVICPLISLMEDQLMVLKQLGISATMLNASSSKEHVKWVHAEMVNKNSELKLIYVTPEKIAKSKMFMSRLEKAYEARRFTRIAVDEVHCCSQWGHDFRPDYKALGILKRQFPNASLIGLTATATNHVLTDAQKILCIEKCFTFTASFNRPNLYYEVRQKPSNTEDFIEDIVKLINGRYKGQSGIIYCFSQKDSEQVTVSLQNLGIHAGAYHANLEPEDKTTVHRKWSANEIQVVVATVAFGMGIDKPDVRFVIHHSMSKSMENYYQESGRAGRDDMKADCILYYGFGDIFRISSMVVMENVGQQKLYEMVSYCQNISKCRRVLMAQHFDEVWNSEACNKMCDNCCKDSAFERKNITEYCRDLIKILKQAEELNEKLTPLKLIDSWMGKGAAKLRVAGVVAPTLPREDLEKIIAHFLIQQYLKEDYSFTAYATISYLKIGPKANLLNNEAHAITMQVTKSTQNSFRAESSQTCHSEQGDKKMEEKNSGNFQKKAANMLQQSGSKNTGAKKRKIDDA
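50 nM RECQ1T1 preincubated 15 min with compound in Tris pH 8.0 buffer with MgCl2, DTT, Tween-20 and 2.5 ug/ml poly(dI-dC); started with 200 nM TAMRA/BHQ-2 forked duplex and 2 mM ATP. Unwinding read as fluorescence (525/598 nm), two reads 2 h apart.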
KAT2A inh: blocks human GCN5L2 histone acetyltransferase; GCN5L2 HAT assay, ThioGlo1 CoA-SH fluorescence; 0.21% of 390,000 active; Potency, µM (titrated, usually from 58.9 µM), most hits filed as inhibitors; AID 504327
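qHTS, 1536-well. 20nM enzyme, pH 7.5 HEPES/EDTA/Tween-20 buffer; 15 min compound preinc., RT. Start: 75uM H3(1-25), 70uM AcCoA, 50uM ThioGlo1. Read Ex340/Em540 at t=0 (autofluorescence flag) and t=20 min.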
RECQ1 conf: confirmation of human RECQ1 helicase inhibitors. shares compounds with RECQ1 inh-1. RECQ1 helicase DNA unwinding, fluorescence. Potency, µM (titrated, usually from 229 µM), hits mostly inhibitors. 28% of 610 active; further: nearly all actives have a fitted effect of over 45% in size
ADP FP counter: displaces ADP in a fluorescence polarization counter-screen for RECQ1 hits; shares compounds with RECQ1 inh-1; ADP fluorescence polarization displacement counterscreen; Potency, µM (titrated, usually from 228 µM), actives largely listed as inhibitors; 27% of 530 active; further: nearly all actives have a fitted effect of over 45% in size
RECQ1 inh-2: RECQ1 helicase inhibition confirmed, round 2 | shares compounds with RECQ1 inh-1 | recombinant RECQ1 DNA unwinding, red fluorescence | 15% of 1,100 active | Potency, µM (top dose mostly 119 µM), most hits filed as inhibitors; further: nearly all actives have a fitted effect of over 50% in size
Numbers stand for hits; n = inactive; u = inconclusive; x = no result shown; [ ] = dose if it differs, or a comment. An excerpt weighted towards active compounds, which were near 0.87% of everything screened. The call rests on the fitted dose curve; in most records, active means well fitted curve in the direction sought with a large enough effect; inconclusive means small, poorly fitted or top-dose-only effect, or another doubt; inactive means no such curve, though single readings can be large; an effect the other way counts as inactive or inconclusive.

SMILES | BLM inh | TDP1 inh | APE1 inh | RECQ1 inh-1 | KAT2A inh | RECQ1 inh-2 | others
COc1ccc(S(=O)(=O)Nc2ccccc2C(=O)Nc2nc(-c3ccc(F)cc3)cs2)cc1OC | n | n | n | u | n | u
CCN1C(=O)[C@H]2[C@H]3[C@H](O)[C@H](O)C/C(=N/O[C@@H]4O[C@@H](COC(C)=O)[C@@H](OC(C)=O)[C@@H](OC(C)=O)[C@H]4OC(C)=O)[C@H]3CC[C@@H]2C1=O | n[12.4 µM] | n[21 µM] | n[12.4 µM] | n[11.5 µM] | x | x
COc1ccc(Sc2ccc(/C=C3\C(=O)NN(c4ccccc4)C3=O)o2)cc1 | n | n | n | 10µM | n | x | RECQ1 conf=n
COc1ccc(S(=O)(=O)NCc2ccc3c(c2)cc(C)n3C)cc1 | n | n | n | 31.6µM | n | u
CCn1c2ccccc2c2nnc(N3CCN(c4ccc(OC)cc4)CC3)nc21 | n | n | x | x | n | x
Cc1cc(=O)[nH]c(SCC(=O)/C=C2\N(C)c3ccccc3C2(C)C)n1 | n | n | n | 31.6µM | n | n
CCCCN(CCCC)Cc1ccc(C(=O)NNC(=O)Nc2ccccc2)o1 | n | n | n | n | n | x
O=C1CCC(=O)N1c1ccc(-c2nc3sc4c(c3c(=O)o2)CCC4)cc1 | n | n | n | n | n | x
Cn1cnnc1Sc1ccc(/C=C(\CC(=O)O)c2nc3ccccc3s2)cc1[N+](=O)[O-] | n | n | n | n | n | x | RECQ1 conf=n;ADP FP counter=n
COc1ccc(C2C(C#N)=C(N)Oc3c2oc(CO)cc3=O)cc1 (configuration not stated) | n | n | n | n | n | x
O=C(Nn1c(Cc2ccccc2)nc2ccccc2c1=O)c1c(O)c2cccc3c2n(c1=O)CCC3 | n | x | n | n | n | x | RECQ1 conf=u;ADP FP counter=u
Cc1ccc(-n2cccc2C(=O)NS(=O)(=O)c2ccc(C)cc2)cc1 | n | x | n | u | n | u
COCCCn1c(=O)/c(=C\c2ccccc2OC(F)F)s/c1=C(/C#N)C(=O)NC(C)C | n | n | n | u | n | n
Cc1ccc(N(C(=O)Cn2nnc3ccccc32)C(C(=O)NCc2ccco2)c2cccnc2)cc1 (configuration not stated) | n | n | n | n | n | x
CCCC(=O)Nc1cccc(-c2cn3c(C)csc3n2)c1 | n | n | x | x | n | x
CCOC(=O)Cc1cc(=O)n(-c2nc3ccccc3s2)[nH]1 | n | n | u | u | u | n
Cc1c(N2C(=O)CS/C2=N\N=C\c2ccccc2O)c(=O)n(-c2ccccc2)n1C | n | n | n | n | n | x | RECQ1 conf=n;ADP FP counter=n
Cc1cc(C(=O)Nn2c(C3CCCCC3)nc3ccccc3c2=O)ccc1[N+](=O)[O-] | n | n | n | 25µM | n | n
Cc1cc(C)c2c(c1)/C(=N/Nc1ccc(S(N)(=O)=O)cc1[N+](=O)[O-])CCC2 | n | n | n | n | n | x
COc1ccc(OC)c(CCNC(=O)CN2C(=O)COc3ccc(S(=O)(=O)N4CCC(C)CC4)cc32)c1 | n | n | x | x | n | x
CN1/C(=C\C(=O)COC(=O)CNC(=O)c2ccc3ccccc3c2)C(C)(C)c2ccccc21 | n | n | n | 35.5µM | n | 56.2µM
COc1ccc(C2Nc3ccccc3C(=O)N2CCCN(C)C)cc1COc1ccc(NC(C)=O)cc1 (configuration not stated) | x | n | x | x | x | x
CCOCCCNC(=O)CN1C(=O)c2c(c3ccccc3n2C)C1c1ccc(OC)cc1 (configuration not stated) | n | n | x | x | n | x
COc1ccc(C2c3c(N)nc(CCc4ccccc4)nc3Oc3ccc4ccccc4c32)cc1OC (configuration not stated) | x | n | x | x | x | x
O=C(Nc1nc(-c2ccccn2)cs1)Nc1ccc(F)cc1F | n | n | n | x | n | x
SMILES | BLM inh | TDP1 inh | APE1 inh | RECQ1 inh-1 | KAT2A inh | RECQ1 inh-2 | others
O=C(CN1C(=O)c2ccccc2Sc2ncccc21)Nc1cccc(C(F)(F)F)c1 | n | n | x | x | n | x
Oc1cc2c(c(Cl)c1O)CCNC[C@H]2c1ccccc1 | n | n | n | u | x | x
O=C(O)C(C(=O)/C=C/c1ccco1)=C1SCCS1 | n | 20µM | 25.1µM | u | n | u
CCOC(=O)c1ccc(-n2cnc3c(c2=N)C(c2cccc(OC)c2)c2c(ccc4ccccc24)O3)cc1 (configuration not stated) | x | n | x | x | x | x
O=C1c2nc3cc(-c4ccco4)[nH]n3c(=O)c2CN1Cc1ccccc1 | u | x | n | 11µM | u | n | RECQ1 conf=u;ADP FP counter=63µM
CCc1nnc(NC(=O)c2cc(-c3ccco3)nc3ccccc23)s1 | n | n | u | u | n | u
CCOC(=O)c1ccc(NC(=O)CC2Nc3cc(C)c(C)cc3NC2=O)cc1 (configuration not stated) | n | x | x | x | n | x
CCCC(=O)Nc1cccc(-c2cn3cccnc3n2)c1 | n | n | n | n | n | x
Cc1cccc(OCC(=O)Nc2ccc(C(=O)Nc3ccccc3C(=O)O)cc2)c1C | n | n | n | x | u | x
COc1ccc(-c2nc3cnc(Oc4cccc(Cl)c4)nc3n(C3CC3)c2=O)cc1 | n | x | n | n | n | x
CN1/C(=C\C(=O)COC(=O)c2ccc(O)c(O)c2)C(C)(C)c2ccccc21 | n | n | n | 25.1µM | n | 39.8µM
Cc1cccc(NC(=O)N2CCC(N3CCN(Cc4ccccc4)C(=O)C3=O)CC2)c1C | n | n | x | x | n | x
COc1ccc(C(=O)Nc2nc(C)cc(C)n2)cc1 | n | n | n | u | n | n
COC1=C(Nc2ccc(OC)cc2)C(=O)c2ccccc2C1=O | n | n | n | n | n | x
O=C(O)c1ccc(Cl)c(NC(=O)C2CCCN2S(=O)(=O)c2cccc3nsnc23)c1 (configuration not stated) | n | n | n | n | n | x | RECQ1 conf=n;ADP FP counter=n
C=CCn1c(SCC(=O)NCc2ccccc2)nnc1-c1ccccc1O | n | n | n | n | n | x | RECQ1 conf=n;ADP FP counter=n
C=CCNC(=O)N1CCc2nc(CCCC)c3c(c2C1)CO[C@@H](C)C3 | n[12.4 µM] | n[12.3 µM] | n[12.4 µM] | n[11.5 µM] | x | x
CCCCc1nc2ccccc2c(=O)n1NC(=O)c1c(O)c2c(n(CC(C)C)c1=O)CCCC2 | n | n | n | n | n | x | RECQ1 conf=u;ADP FP counter=n
O=C1C=C(NCCO)C(=O)c2cnccc21 | u | n | u | n | x | x
Cc1cccc(NC(=O)CN(C)S(=O)(=O)c2cccc3nsnc23)c1C | n | n | n | n | n | x
CC(C)(C)n1ncc2c(=O)n(Cc3ccccc3SC(F)(F)F)cnc21 | x | x | n | x | x | x
CCOC(=O)C(C)Oc1cccc2c(=O)n(CC(=O)NCc3ccc4c(c3)OCO4)ccc12 (configuration not stated) | n | n | n | n | n | x | RECQ1 conf=n;ADP FP counter=u
CC(=O)OC1CCC2(C)C3CCC4(C)C(CC5CCCCC54C(C)=O)C3CC(=O)[C@@]2(O)C1 (some centres not stated) | n | n | n | n | x | x
C=C(C)C1COc2cc3oc(=O)ccc3cc2O1 (configuration not stated) | n | n | n | n | n | x
COC(=O)NC(c1ccc2c(c1)OCO2)C(C(=O)OC)C(=O)OC (configuration not stated) | n | n | n | n | x | x
